Laboratory results reported in PubChem BioAssay AID376 (PDSP, 2006).
Hit rate of the full screen: of about 2,000 compounds, about 250 (12%) were called active. What follows is part of a selection rich in actives, with near analogues and random picks from the rest. A number with no mark means an inactive call. Cut-off read from the data, not from the text of the source: active = hERG blockade below about -20% or above about 20%; inactive = in between.

These molecules were tested against Voltage-gated inwardly rectifying potassium channel KCNH2 (Homo sapiens) (UniProt Q12809) (assay: modulators of KCNH2 ion channel function, cellular (AID 376;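 note: 0% = buffer alone and 100% = reference blocker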)). Conditions: hERG-expressing cells, channel activity single-concentration screen; concentration not given here.
Voltage-gated inwardly rectifying potassium channel KCNH2 (Homo sapiens), sequence (Q12809 whole entry, looked up): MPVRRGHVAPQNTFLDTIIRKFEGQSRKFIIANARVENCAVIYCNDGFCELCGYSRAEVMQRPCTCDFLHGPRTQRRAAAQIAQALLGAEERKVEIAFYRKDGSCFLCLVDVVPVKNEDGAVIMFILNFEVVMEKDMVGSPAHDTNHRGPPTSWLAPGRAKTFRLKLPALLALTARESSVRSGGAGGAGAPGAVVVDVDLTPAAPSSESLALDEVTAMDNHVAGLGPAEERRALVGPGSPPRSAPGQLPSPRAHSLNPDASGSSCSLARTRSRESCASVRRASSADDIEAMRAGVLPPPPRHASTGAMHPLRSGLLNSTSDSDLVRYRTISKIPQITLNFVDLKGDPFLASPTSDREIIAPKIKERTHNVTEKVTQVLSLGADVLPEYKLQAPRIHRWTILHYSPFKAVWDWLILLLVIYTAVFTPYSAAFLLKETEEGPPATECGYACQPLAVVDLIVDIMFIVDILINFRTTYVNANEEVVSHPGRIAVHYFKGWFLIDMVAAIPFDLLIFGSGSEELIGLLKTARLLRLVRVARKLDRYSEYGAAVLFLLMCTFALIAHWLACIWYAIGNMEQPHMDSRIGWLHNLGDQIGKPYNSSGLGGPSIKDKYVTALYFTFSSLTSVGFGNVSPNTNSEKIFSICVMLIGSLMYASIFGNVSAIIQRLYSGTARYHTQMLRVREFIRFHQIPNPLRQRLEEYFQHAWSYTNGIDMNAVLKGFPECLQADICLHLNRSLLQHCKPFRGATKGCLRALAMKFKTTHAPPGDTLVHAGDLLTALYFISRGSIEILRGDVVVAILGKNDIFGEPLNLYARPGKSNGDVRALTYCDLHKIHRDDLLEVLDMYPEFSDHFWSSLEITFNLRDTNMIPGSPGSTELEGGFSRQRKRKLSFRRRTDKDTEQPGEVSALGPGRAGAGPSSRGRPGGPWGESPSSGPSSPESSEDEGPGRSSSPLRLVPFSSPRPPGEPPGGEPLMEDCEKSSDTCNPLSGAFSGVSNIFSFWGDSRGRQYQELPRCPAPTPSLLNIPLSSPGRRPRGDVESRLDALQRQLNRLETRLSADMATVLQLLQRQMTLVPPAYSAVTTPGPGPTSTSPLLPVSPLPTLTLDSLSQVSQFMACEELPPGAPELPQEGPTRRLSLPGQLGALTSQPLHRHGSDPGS
For `Cc1cc2ccc(OC(=O)c3ccc(N=C(N)N)cc3)cc2oc1=O`, the hERG blockade was 13.7%.
Molecule `CC(N)C(C)Cc1ccccc1` (centres undefined) has a hERG blockade of 8.67%.
`CC(C)(CC1(C)NC(=O)NC1=O)OCc1ccccc1` (centres undefined) was tested, and the hERG blockade was -10.8%.
In the case of `CC(C(=O)O)C(=Cc1ccc2c(c1)OCO2)C(=O)O` (centres undefined), the hERG blockade is reported as 0.849%.
`NCCNCC1CCNCC1` gave a hERG blockade of -1.79%.
`NC(N)=Nc1ccc(-c2ccc(N=C(N)N)cc2)cc1` showed a hERG blockade of -0.0188%.
In the case of `O=C1C(=Cc2ccccc2)C(NC2CCCCC2)c2ccccc21` (centres undefined), the hERG blockade is reported as -0.193%.
In the case of `O=C(CSc1nc2ccccc2s1)c1sc2sc3ccccc3[n+]2c1O`, the hERG blockade is reported as 1.71%.
In the case of `CC1CCCC=CC2CC(OC(=O)CN(C)C)CC2C(O)C=CC(=O)O1` (centres undefined), the hERG blockade is reported as -21.9% (active).
For `OCC(O)C(O)C(O)C(O)c1nc2ccc(Cl)cc2[nH]1` (centres undefined), the hERG blockade was 3.95%.
`COc1c(O)ccc2c1CN1CCc3cc4c(cc3C1C2)OCO4` (centres undefined) was tested, and the hERG blockade was 22.7% (active).
Molecule `Cc1ncc(CSC(=N)N)n1Cc1ccccc1` has a hERG blockade of -16.6%.
Molecule `NS(=O)(=O)c1ccc(N=Nc2ccc[nH]c2=O)cc1` has a hERG blockade of 16%.
In the case of `O=CNC(Cc1cnc[nH]1)C(=O)O` (centres undefined), the hERG blockade is reported as -6.41%.
Molecule `CC12CCC(=O)C=C1CCC1C2C(O)CC2(C)C1CCC2(O)C(=O)CO` (centres undefined) has a hERG blockade of 14.3%.
Molecule `C[N+](C)(C)CCN[N+]1(C)CCCc2ccccc21` (centres undefined) has a hERG blockade of 13.2%.
Work on `NC(N)=NC(N)=Nc1ccc(S(=O)(=O)O)cc1` yielded a hERG blockade of -3.84%.
Work on `CC1(CCOCc2ccccc2)NC(=O)NC1=O` (centres undefined) yielded a hERG blockade of -3.15%.
For `CC(=NS(=O)(=O)c1ccc(Cl)c(Cl)c1)OCC(C)(C)C`, the hERG blockade was 21.3% (active).
For `CN(C)CCC=C1c2ccccc2Sc2ccc(Cl)cc21`, the hERG blockade was 66.2% (active).
In the case of `NC1C2C(CC(=O)O)OCC=C3CN4CCC1(C(=O)C(=O)O)C4CC32` (centres undefined), the hERG blockade is reported as 13%.
With `CC(C)C12CCC3(CCC4C(C)(C(=O)O)CCCC4(C)C3C1)C(CN)C2` (centres undefined) the hERG blockade was -4.91%.
Molecule `O=[N+]([O-])c1ccc(Cl)c(CNc2ncnc3c2ncn3C2CCCCO2)c1` (centres undefined) has a hERG blockade of 7.11%.
For `CC(=NCC(=O)O)c1ccccc1`, the hERG blockade was -2.03%.
Molecule `O=C(O)C1C2C=CC(O2)C1C(=O)Nc1ccccc1` (centres undefined) has a hERG blockade of -12.4%.
`c1cncc(CNCc2cccnc2)c1` gave a hERG blockade of 5.77%.
For `CSC(=[SH+])[N-]N=C(c1ccccn1)c1ccccn1.[Cu][Br]`, the hERG blockade was 3.34%.
With `CC(C)Cn1cnc2c(Sc3c([N+](=O)[O-])ncn3C)nc(N)nc21` the hERG blockade was 4.65%.
In the case of `Nc1ccccc1N=Nc1c(S(=O)(=O)O)cc2cc(S(=O)(=O)O)cc(O)c2c1O`, the hERG blockade is reported as 21.5% (active).
For `CC(=O)C(C)CCOC1(C)OCCC1C` (centres undefined), the hERG blockade was -22.8% (active).
`Cc1ccc(CCCC(=O)O)cc1C` showed a hERG blockade of 6.44%.
In the case of `c1ccc(COC2NCCN2Cc2ccccc2)cc1` (centres undefined), the hERG blockade is reported as 7.69%.
For `CN1C2CCC1CC(OC(c1ccccc1)c1ccccc1)C2` (centres undefined), the hERG blockade was 44.2% (active).
Work on `CC(=O)NC(Cc1c[nH]c2ccccc12)C(=O)O` (centres undefined) yielded a hERG blockade of 2.72%.
In the case of `Cc1cc2nc3[nH]c4c(Cl)cc(Cl)cc4c3nc2cc1C`, the hERG blockade is reported as -2.06%.
For `N#CC(C#N)=CNCCN1CCN(C=C(C#N)C#N)CC1`, the hERG blockade was -5.6%.
`NCCCc1c(-c2ccccc2)nc(N)[nH]c1=O` gave a hERG blockade of -2.69%.
`Cc1ccc(S(=O)(=O)OC2CCN(C)CC2)cc1` gave a hERG blockade of -11.1%.
`Nc1nc(N)[n+]([O-])c(N)c1NCO` was tested, and the hERG blockade was -6.48%.
In the case of `COc1cc(C)cc2c(-c3c(O)cc(O)c4c3CC(C)NC4C)cc(-c3cc(-c4c(O)cc(O)c5c4CC(C)NC5C)c4cc(C)cc(OC)c4c3O)c(O)c12` (centres undefined), the hERG blockade is reported as 22.2% (active).
`COc1ccc(OC)c(-c2cc(C(=O)O)c3cc4ccccc4cc3n2)c1` gave a hERG blockade of -16.1%.
With `Cc1nc(CN2CCCCC2)c(O)c(=O)[nH]1` the hERG blockade was -28.2% (active).
Molecule `CC(CCC(=O)O)C1CCC2C3CCC4CC(O)CCC4(C)C3CC(O)C12C` (centres undefined) has a hERG blockade of 2.74%.
`S=C1NCN2CCN(CC2)CNC(=S)C(=S)NCN2CCN(CC2)CNC1=S` showed a hERG blockade of 17.9%.
`O=C(O)C1C2C=CC(O2)C1C(=O)NCc1ccncc1` (centres undefined) was tested, and the hERG blockade was -11%.
`c1ccc(-c2cnc(-c3ccc(-c4ncc(-c5ccccc5)o4)cc3)o2)cc1` showed a hERG blockade of -6.76%.
`CCN(CC)COC(=S)S` gave a hERG blockade of -4.52%.
With `Oc1c(C(O)(c2ccccc2)c2ccc3ccccc3c2O)ccc2ccccc12` the hERG blockade was 50.7% (active).
`c1ccc(-c2nnn(CCN3CCCCC3)n2)cc1` was tested, and the hERG blockade was -7.12%.
`Nc1ncnc2c1ncn2CCCCC(=O)O` gave a hERG blockade of -16.5%.
In the case of `O=C1C2C3C=CC(C2C(=O)N1CN1CCSCC1)C1C2C(=O)N(CN4CCSCC4)C(=O)C2C31` (centres undefined), the hERG blockade is reported as 7.62%.
For `Cc1ccc(S(=O)(=O)NC(=O)OC23COCN2COC3)cc1`, the hERG blockade was -18.8%.
`OC(C1=CC(=Cc2ccncc2)c2ccccc21)c1ccncc1` (centres undefined) was tested, and the hERG blockade was 1.87%.
In the case of `OC(COc1ccccc1)CN1CCCCC1` (centres undefined), the hERG blockade is reported as -2.64%.
With `CN(C)CCCN=c1c2ccccc2n(C)c2[nH]c(=O)n(C)c(=O)c12` the hERG blockade was 54.8% (active).
For `C[N+]1(CC[N+]2(C)CCCC2c2cccnc2)CCCC1c1cccnc1` (centres undefined), the hERG blockade was 23.3% (active).
Molecule `Nc1nc(N)nc(CCCCc2nc(N)nc(N)n2)n1` has a hERG blockade of 8.11%.
With `O=C(O)C=CC(=O)Nc1ccccn1` the hERG blockade was 5.5%.
`CC(C)(CCC(C)(C)c1ccccc1)c1ccccc1` gave a hERG blockade of 1.92%.
Work on `CC1(C)N=C(N)N=C(N)N1c1cccc(OCc2cccc([N+](=O)[O-])c2)c1` yielded a hERG blockade of -1.1%.
Work on `c1ccc(SCCc2ccncc2)cc1` yielded a hERG blockade of 5.61%.
Molecule `NC(N)=NNC(=O)C(=O)O` has a hERG blockade of -3.63%.
In the case of `COc1ccc2cc(C(=O)CCC(=O)O)ccc2c1`, the hERG blockade is reported as -0.161%.
For `O=C(O)C(Cc1ccnc2ccccc12)=NO`, the hERG blockade was -22.9% (active).
